The values that follow come from ChEMBL document CHEMBL1961873, “Compounds: GSK PKIS; Assays: Nanosyn kinase panel” (2012).

In experiment [1] the target is High affinity nerve growth factor receptor (Homo sapiens) (UniProt P04629). The following applies: at 1 µM.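 Also: each value is the mean percent inhibition of TRKA.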
The target in experiment [2] is BDNF/NT-3 growth factors receptor (Homo sapiens) (UniProt Q16620). The following applies: at 0.1 µM.
For experiment [3] the target is unchanged. The following applies: at 1 µM.
Experiment [4] deals with NT-3 growth factor receptor (Homo sapiens) (UniProt Q16288). The following applies: at 0.1 µM.
The target is the same in experiment [5]. As to conditions: at 1 µM.
Experiment [6] has as its target T1, Tyrosine-protein kinase TXK (Homo sapiens) (UniProt P42681).
T1 sequence (whole entry): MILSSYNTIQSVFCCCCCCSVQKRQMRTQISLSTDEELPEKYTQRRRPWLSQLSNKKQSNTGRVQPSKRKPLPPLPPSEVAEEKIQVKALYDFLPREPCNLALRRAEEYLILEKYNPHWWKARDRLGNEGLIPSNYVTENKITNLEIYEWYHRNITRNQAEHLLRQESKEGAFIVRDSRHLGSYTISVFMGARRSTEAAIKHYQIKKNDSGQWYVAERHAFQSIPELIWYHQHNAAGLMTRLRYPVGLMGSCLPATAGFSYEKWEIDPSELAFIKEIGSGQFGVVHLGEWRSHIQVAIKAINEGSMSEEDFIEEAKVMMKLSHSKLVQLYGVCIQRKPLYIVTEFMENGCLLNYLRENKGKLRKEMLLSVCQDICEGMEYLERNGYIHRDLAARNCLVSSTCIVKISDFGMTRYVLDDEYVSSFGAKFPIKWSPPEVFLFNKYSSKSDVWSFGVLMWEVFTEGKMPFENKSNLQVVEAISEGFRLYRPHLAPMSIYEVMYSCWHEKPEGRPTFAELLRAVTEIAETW
As to conditions: at 0.1 µM.

The target of experiment [7] is T1, Tyrosine-protein kinase TXK (Homo sapiens). As to conditions: at 1 µM.
Experiment [8] has as its target Non-receptor tyrosine-protein kinase TYK2 (Homo sapiens) (UniProt P29597). The following applies: at 0.1 µM.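 Also: each value is a mean of the inhibition readings.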
The target in experiment [9] is T2, Dual specificity protein kinase TTK (Homo sapiens) (UniProt P33981).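 Also: reported figures are mean TTK inhibition at 1 µM.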
T2 sequence (whole entry): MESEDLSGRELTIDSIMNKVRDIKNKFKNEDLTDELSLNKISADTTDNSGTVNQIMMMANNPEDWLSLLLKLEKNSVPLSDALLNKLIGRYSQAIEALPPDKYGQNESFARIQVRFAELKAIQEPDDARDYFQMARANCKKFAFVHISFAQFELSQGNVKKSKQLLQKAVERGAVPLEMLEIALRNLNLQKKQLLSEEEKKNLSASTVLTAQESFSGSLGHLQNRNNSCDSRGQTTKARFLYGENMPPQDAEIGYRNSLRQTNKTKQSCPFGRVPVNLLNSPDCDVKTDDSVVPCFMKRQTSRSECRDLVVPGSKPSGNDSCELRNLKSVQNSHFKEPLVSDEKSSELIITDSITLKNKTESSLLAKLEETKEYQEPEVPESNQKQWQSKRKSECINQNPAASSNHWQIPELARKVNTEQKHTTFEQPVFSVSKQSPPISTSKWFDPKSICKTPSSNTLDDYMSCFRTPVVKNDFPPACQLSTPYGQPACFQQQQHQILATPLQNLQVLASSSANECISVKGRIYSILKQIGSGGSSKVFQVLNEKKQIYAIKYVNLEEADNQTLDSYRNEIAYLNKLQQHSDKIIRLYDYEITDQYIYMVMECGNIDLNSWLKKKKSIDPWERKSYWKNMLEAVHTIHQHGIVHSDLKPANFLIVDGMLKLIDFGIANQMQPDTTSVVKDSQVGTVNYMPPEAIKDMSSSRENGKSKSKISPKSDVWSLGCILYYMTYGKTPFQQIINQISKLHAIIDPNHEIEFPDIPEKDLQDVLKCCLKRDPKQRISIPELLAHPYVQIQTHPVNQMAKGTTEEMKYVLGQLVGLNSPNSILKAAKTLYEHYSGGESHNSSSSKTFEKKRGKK
The following applies: at 1 µM.

The target of experiment [10] is T3, Aurora kinase A (Homo sapiens) (UniProt O14965).
T3 sequence (whole entry): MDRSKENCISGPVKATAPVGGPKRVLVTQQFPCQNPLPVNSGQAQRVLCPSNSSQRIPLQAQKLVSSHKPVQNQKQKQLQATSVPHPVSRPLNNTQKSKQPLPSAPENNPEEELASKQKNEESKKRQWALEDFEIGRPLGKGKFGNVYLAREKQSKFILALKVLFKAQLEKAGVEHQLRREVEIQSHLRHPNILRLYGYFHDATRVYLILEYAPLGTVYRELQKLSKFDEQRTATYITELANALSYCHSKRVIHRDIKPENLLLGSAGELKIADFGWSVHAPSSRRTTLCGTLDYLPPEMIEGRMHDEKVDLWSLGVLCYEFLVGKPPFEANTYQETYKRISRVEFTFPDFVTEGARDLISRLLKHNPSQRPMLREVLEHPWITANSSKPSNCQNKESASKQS
As to conditions: at 0.1 µM.

Experiment [11] deals with T3, Aurora kinase A (Homo sapiens). As to conditions: at 1 µM.
The target in experiment [12] is Aurora kinase B (Homo sapiens) (UniProt Q96GD4). The following applies: at 0.1 µM.
For experiment [13] the target is unchanged. As to conditions: at 1 µM.
The target of experiment [14] is T4, Aurora kinase C (Homo sapiens) (UniProt Q9UQB9).
T4 sequence (whole entry): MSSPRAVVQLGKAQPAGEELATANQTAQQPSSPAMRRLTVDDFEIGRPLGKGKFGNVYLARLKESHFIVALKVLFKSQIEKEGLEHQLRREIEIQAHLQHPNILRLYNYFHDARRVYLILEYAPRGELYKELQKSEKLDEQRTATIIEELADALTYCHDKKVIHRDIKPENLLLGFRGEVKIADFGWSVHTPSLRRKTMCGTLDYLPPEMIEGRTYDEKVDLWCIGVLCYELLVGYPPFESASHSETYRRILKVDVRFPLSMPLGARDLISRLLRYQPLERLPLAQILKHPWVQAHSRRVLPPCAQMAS
As to conditions: at 0.1 µM.

Experiment [15] deals with T4, Aurora kinase C (Homo sapiens). The following applies: at 1 µM.
Experiment [16] has as its target Serine/threonine-protein kinase 10 (Homo sapiens) (UniProt O94804). As to conditions: at 0.1 µM.
Experiment [17] has the same target. The following applies: at 1 µM.
The target in experiment [18] is T5, Mitogen-activated protein kinase kinase kinase kinase 2 (Homo sapiens) (UniProt Q12851).
T5 sequence (whole entry): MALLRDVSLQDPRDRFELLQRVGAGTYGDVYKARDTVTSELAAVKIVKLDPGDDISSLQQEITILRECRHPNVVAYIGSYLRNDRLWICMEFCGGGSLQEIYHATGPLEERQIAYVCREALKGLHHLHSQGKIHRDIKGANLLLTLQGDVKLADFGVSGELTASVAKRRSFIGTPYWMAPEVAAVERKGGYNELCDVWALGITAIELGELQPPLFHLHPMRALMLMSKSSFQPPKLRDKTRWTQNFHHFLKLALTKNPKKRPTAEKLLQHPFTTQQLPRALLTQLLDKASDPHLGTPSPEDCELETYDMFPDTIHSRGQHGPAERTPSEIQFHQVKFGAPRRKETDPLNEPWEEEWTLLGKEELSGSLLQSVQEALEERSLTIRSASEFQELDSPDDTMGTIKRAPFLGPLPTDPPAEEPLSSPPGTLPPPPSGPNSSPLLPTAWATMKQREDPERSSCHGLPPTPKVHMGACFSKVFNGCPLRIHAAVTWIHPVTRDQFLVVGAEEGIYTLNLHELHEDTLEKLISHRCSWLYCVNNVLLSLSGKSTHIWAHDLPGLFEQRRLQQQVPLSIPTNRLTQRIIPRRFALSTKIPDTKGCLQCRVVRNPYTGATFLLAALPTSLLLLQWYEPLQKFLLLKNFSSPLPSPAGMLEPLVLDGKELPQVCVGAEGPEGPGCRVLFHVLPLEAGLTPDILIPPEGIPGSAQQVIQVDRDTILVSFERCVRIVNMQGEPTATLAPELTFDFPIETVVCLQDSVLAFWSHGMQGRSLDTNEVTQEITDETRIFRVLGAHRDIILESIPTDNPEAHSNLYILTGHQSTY
As to conditions: at 0.1 µM.

The target of experiment [19] is T5, Mitogen-activated protein kinase kinase kinase kinase 2 (Homo sapiens). As to conditions: at 1 µM.
Experiment [20] addresses Mitogen-activated protein kinase kinase kinase kinase 4 (Homo sapiens) (UniProt O95819). The following applies: at 0.1 µM.

The structures appear in SMILES notation.

Sequence of High affinity nerve growth factor receptor (Homo sapiens) (P04629 33-796 limits assumed): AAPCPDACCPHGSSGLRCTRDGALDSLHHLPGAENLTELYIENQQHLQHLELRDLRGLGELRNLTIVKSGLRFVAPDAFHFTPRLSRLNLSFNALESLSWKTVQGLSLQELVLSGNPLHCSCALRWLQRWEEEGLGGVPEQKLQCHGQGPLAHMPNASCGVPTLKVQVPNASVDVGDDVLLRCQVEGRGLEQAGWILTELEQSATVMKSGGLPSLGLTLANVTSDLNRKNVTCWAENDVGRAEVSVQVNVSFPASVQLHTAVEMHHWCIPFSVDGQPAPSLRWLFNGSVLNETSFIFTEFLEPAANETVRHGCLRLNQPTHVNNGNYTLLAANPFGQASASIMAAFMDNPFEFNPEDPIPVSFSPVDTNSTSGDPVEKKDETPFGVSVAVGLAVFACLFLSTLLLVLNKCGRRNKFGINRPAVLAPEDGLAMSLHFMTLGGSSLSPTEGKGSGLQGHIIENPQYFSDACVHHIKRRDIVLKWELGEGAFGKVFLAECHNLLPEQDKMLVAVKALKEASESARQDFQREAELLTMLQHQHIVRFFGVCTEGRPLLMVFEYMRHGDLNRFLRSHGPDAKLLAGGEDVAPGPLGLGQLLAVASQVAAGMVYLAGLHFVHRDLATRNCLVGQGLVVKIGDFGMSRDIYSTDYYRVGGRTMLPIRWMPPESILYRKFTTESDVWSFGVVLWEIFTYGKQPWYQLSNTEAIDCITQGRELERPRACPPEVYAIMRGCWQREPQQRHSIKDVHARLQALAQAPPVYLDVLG
Sequence of NT-3 growth factor receptor (Homo sapiens) (Q16288 32-839 limits assumed): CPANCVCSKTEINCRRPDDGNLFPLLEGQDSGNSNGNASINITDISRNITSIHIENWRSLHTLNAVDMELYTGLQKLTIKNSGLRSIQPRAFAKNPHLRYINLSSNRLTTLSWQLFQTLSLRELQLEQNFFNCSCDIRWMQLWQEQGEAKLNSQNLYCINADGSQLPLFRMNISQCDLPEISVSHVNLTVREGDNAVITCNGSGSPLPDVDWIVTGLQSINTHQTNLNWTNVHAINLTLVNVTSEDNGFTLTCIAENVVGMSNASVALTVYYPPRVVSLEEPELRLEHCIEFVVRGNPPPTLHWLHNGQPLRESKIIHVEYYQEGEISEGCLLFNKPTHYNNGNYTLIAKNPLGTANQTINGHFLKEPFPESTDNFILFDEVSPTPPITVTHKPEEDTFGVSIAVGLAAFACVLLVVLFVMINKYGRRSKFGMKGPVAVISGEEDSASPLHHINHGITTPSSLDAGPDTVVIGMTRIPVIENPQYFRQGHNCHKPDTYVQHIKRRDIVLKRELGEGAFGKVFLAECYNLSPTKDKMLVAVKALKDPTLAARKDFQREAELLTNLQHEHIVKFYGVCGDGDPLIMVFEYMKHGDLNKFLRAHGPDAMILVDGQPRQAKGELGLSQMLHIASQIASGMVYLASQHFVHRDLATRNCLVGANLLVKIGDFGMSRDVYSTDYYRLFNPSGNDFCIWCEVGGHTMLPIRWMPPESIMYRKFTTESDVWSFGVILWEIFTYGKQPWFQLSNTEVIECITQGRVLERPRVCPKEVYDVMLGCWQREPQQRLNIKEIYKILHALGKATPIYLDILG
Sequence of Aurora kinase B (Homo sapiens) (Q96GD4 whole entry): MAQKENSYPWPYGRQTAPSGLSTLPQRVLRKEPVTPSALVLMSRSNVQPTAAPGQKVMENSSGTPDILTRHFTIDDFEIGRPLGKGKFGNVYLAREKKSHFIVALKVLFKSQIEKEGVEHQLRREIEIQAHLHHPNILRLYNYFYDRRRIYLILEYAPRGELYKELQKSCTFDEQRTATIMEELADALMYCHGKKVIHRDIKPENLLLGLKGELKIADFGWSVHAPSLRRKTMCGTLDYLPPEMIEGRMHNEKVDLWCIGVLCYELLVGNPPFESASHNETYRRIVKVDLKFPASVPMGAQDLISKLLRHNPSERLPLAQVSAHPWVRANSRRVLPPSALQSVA
Sequence of Non-receptor tyrosine-protein kinase TYK2 (Homo sapiens) (P29597 whole entry): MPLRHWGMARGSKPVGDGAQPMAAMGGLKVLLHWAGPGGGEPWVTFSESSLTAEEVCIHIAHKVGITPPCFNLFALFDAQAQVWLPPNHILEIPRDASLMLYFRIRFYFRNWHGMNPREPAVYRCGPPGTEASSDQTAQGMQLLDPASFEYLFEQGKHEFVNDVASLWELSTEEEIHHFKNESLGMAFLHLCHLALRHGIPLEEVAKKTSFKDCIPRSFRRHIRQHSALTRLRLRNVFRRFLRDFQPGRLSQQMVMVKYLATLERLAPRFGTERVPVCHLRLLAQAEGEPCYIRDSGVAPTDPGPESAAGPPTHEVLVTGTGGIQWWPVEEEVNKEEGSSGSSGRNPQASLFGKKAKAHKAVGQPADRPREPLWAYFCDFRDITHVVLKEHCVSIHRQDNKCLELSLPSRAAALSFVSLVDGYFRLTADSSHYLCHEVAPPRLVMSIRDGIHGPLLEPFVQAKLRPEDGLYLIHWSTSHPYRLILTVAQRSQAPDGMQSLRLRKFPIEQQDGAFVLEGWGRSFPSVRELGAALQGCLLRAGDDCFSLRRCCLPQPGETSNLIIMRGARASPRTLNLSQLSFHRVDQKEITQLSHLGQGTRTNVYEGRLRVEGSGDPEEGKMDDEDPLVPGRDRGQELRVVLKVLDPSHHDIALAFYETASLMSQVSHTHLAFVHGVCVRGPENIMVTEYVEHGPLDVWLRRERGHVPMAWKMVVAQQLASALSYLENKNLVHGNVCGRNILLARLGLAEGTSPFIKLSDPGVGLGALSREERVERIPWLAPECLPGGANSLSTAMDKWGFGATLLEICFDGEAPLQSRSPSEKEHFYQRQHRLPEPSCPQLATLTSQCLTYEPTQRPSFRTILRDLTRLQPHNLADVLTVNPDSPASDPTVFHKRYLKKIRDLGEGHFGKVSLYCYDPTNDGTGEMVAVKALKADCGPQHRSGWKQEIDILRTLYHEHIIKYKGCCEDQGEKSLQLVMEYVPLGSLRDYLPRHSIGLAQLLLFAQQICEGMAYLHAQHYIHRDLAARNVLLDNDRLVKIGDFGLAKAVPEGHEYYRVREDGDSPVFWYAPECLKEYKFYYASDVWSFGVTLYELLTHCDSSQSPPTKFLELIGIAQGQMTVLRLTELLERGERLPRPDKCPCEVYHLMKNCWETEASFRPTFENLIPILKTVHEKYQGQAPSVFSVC
Sequence of BDNF/NT-3 growth factors receptor (Homo sapiens) (Q16620 32-822 limits assumed): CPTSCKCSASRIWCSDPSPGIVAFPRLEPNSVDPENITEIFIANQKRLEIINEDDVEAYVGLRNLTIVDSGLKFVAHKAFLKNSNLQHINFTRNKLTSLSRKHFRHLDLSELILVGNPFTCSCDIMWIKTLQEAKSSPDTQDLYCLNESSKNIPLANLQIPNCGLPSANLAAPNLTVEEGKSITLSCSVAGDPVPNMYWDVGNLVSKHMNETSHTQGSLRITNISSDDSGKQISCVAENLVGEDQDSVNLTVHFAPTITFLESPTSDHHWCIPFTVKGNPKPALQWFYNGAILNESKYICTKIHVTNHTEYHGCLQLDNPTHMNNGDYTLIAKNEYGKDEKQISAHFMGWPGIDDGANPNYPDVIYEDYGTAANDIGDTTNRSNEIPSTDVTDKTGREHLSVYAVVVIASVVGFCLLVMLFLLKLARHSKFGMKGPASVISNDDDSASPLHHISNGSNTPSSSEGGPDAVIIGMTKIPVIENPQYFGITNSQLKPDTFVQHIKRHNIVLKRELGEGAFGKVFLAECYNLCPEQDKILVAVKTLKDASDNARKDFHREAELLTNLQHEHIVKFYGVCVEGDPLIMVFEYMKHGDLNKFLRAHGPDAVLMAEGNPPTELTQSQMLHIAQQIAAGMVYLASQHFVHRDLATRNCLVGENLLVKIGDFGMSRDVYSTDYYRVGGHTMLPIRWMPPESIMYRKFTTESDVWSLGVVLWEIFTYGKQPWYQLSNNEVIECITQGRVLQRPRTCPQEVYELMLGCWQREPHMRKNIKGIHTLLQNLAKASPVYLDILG
Sequence of Serine/threonine-protein kinase 10 (Homo sapiens) (O94804 whole entry, looked up): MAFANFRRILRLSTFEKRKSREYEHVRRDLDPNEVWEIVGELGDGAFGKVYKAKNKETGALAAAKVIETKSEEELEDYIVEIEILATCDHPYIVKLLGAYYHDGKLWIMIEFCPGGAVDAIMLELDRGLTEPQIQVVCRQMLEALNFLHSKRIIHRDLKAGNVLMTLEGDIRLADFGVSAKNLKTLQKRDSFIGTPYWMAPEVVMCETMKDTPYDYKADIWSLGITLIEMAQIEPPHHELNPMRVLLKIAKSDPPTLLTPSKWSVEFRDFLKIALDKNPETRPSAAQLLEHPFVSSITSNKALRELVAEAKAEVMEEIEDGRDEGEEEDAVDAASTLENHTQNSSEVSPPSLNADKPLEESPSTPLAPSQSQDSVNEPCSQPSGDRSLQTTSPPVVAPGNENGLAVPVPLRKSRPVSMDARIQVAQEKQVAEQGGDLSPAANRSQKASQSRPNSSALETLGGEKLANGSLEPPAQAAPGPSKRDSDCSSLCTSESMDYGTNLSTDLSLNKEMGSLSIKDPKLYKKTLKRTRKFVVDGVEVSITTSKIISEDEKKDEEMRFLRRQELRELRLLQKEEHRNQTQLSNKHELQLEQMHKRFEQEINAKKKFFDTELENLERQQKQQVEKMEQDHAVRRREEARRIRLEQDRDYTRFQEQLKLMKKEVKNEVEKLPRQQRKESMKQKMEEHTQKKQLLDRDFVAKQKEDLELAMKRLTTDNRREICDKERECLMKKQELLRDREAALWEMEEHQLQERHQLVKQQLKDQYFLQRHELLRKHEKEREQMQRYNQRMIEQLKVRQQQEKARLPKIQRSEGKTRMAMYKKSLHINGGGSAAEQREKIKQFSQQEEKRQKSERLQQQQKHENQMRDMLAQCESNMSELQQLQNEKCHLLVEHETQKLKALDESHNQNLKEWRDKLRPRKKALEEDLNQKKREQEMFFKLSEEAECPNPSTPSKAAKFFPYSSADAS

One may read the inhibition as the drop in the measured response relative to a control, in per cent. Consider `CCCN1CCC=C(c2ccc(Nc3nc(Nc4ccccc4C(N)=O)c4cc[nH]c4n3)c(C)c2)C1`, for which the inhibition in experiment [1] was 6.59%; in experiment [2], 3.01%; in [3], 6.47%; in experiment [4], 2.46%; in [5] it was 3.13%; in experiment [6], 6.59%. Also, the inhibition in experiment [7] is 13.1%; in [8] it was -5.21%; in experiment [9], 70.7%; in [10], 6.15%; in experiment [11], 32.6%; in experiment [12], 5.03%. In addition, the inhibition in experiment [13] came out at 12.8%; in experiment [14], 1.85%; in experiment [15], 13.7%; in experiment [16] it was 8.52%; in experiment [17], 14.9%; in [18], 6.05%. Also, the inhibition is 35.5% in experiment [19] and 19.2% in experiment [20].

With `COc1cc2ncn(-c3cc(OCc4ccccc4C(F)(F)F)c(C(N)=O)s3)c2cc1OC`, the inhibition in experiment [1] was 5.01%; in experiment [2] it was 6.06%; in experiment [3], 10.2%; in experiment [4] it was 5.07%; in experiment [5] it was 10.4%; in experiment [6], -5.47%. The inhibition in experiment [7] is 2.84%; in experiment [8], -1.61%; in [9], 10.1%; in experiment [10], 1.39%; in experiment [11], 13.7%; in experiment [12], 3.06%. The inhibition was determined as 26.6% in [13]; 4.2% in [14]; 35.9% in experiment [15]; 76% in [16]; 88.3% in experiment [17]; 4.53% in [18]. The values for the inhibition in [19] and in experiment [20] were 18.1% and 5.97%, respectively.

In the case of `Nc1ncnc2occ(-c3ccc(NC(=O)Nc4cc(C(F)(F)F)cc(C(F)(F)F)c4)cc3)c12`, the inhibition in experiment [1] is 94.1%; in experiment [2] it was 42.3%; in experiment [3], 86.4%; in experiment [4], 39%; in experiment [5], 87.4%; in experiment [6] it was 1.73%. The inhibition in experiment [7] was 4.45%; in experiment [8], -8.39%; in experiment [9], 3.75%; in experiment [10] it was 2.66%; in experiment [11], 46%; in experiment [12] it was 10.6%. The inhibition in experiment [13] was found to be 44.5%; in experiment [14], 1.5%; in experiment [15] it was 79.7%; in experiment [16], 9.76%; in experiment [17], 29%; in [18], 15.7%. Also, the inhibition in experiment [19] is 48.9%; in experiment [20], 2.54%.

Take `CC1=C(C(=O)Nc2ccc3[nH]ncc3c2)C(c2ccc(Cl)c(Cl)c2)CC(=O)N1` (stereo not given): the inhibition in [1] is 0.57%; in [2], 1.67%; in [3] it was -0.28%; in experiment [4] it was 2.34%; in experiment [5], 1.92%; in experiment [6] it was 1.64%. Further, the inhibition in [7] amounted to 0.6%; in [8] it was 0.3%; in experiment [9] it was 7.89%; in experiment [10], 9.43%; in [11] it was 70.2%; in experiment [12], 1.32%. For the same compound, the inhibition in experiment [13] is 19.5%; in experiment [14], 3.19%; in experiment [15], 28.2%; in experiment [16], 3.78%; in experiment [17] it was 5.17%; in [18] it was -1.16%. In addition, the inhibition in [19] worked out at 1.61%; in [20] it was 2.18%.
